High-throughput results as filed in PubChem BioAssay.
BAZ2B block = inhibitors of human BAZ2B bromodomain. Q9UIF8. AID 504333. AlphaScreen BAZ2B-H3K14Ac peptide displacement. actives 4.4% (n = 360,000). Potency, µM (titrated, usually from 114 µM), actives largely listed as inhibitors; also: nearly all actives have a fitted effect of over 60% in size
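In this displacement format the biotinylated H3(5-23) peptide acetylated at Lys14 serves as ligand at 50 nM, with BAZ2B at 50 nM in PBS pH 7.4 containing 0.01% Tween-20. Donor and acceptor beads are 10 ug/mL final.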
G9a block = inhibitors of human histone lysine methyltransferase G9a. actives 8.8% (n = 350,000). AID 504332. Potency, µM (titrated, usually from 102 µM), most hits filed as inhibitors. G9a H3K9 monomethylation, AlphaScreen, 2 h. Q96KQ7; also: nearly all actives have a fitted effect of over 75% in size
Target sequence (Q96KQ7 913-1193 limits assumed): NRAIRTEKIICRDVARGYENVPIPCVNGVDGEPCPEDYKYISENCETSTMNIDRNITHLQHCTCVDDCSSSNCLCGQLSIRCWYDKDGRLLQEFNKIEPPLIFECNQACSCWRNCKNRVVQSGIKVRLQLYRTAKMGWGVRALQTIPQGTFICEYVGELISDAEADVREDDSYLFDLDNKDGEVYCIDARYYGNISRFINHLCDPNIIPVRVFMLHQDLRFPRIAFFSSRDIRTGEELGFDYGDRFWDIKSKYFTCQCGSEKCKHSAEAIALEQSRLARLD
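Signal arises when biotinylated H3K9 peptide, once monomethylated, bridges streptavidin donor and antibody-captured acceptor beads. Enzyme at 20 nM was preincubated 15 min with test compounds; peptide 500 nM and SAM 20 uM then reacted for 2 h.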
PLK1 PBD inh = PLK1 (human) polo-box domain binding inhibition. Potency, µM, most hits filed as inhibitors. actives 2.8% (n = 360,000). AID 720504. P53350. Plk1 PBD binding of FITC phosphopeptide, fluorescence polarization; also: series mostly up to about 57 µM; nearly all actives have a fitted effect of over 65% in size
JMJD2A Tudor inh = blocks the human JMJD2A Tudor domain; Potency, µM (series often up to 114 µM), hits mostly inhibitors; actives 4.4% (n = 390,000); AlphaScreen JMJD2A-Tudor / H3K4me3 peptide binding; O75164; also: nearly all actives have a fitted effect of over 50% in size
HP1b binding inh = inhibitors of HP1-beta chromodomain binding to methylated histone tails | Potency, µM (top dose mostly 114 µM), most hits filed as inhibitors | actives 0.56% (n = 390,000) | AlphaScreen HP1-beta / biotin-H3K9me3 peptide binding; also: nearly all actives have a fitted effect of over 70% in size
Target sequence (P83916 whole entry, looked up): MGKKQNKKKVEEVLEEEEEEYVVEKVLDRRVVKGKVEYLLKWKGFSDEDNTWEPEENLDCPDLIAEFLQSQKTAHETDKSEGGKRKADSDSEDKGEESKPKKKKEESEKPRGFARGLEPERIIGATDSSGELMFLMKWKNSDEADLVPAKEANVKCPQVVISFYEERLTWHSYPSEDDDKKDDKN
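Compound inhibition of the preformed complex between 50 nM HP1-beta and 50 nM biotinylated H3K9me3 peptide was read by AlphaScreen. Buffer was PBS pH 7.4 with 0.01% Tween-20. Incubations ran 30 min at room temperature, with 10 ug/mL donor/acceptor beads.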
ALOX12 inh = inhibitors of human 12S-lipoxygenase ALOX12 | P18054 | purified 12hLO, xylenol orange hydroperoxide absorbance | Potency, µM (doses to about 108 µM), actives largely listed as inhibitors | actives 1.1% (n = 580,000) | AID 1671190
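Purified human 12hLO (150 nM final) in 25 mM Hepes, 0.01% Triton X-100, pH 7.0 was preincubated 15 min at room temperature with compound. Then 40 uM arachidonic acid was added, 30 min. Hydroperoxide was read by Fe-XO absorbance ratio 573/405 nm.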
Numbers stand for hits; [ ] = dose if it differs, or a comment. An excerpt weighted towards active compounds, which were near 9% of everything screened. Calls follow the shape of the dose curve; as a rule, active = well fitted curve in the direction sought with a large enough effect; inconclusive = small, poorly fitted or top-dose-only effect, or another doubt; inactive = no such curve, though single readings can be large; an effect the other way counts as inactive or inconclusive.

CCOC(=O)C(C)Sc1nnc(NC(=O)c2ccc(C)c([N+](=O)[O-])c2)s1 (configuration not stated) was read as BAZ2B block inactive, G9a block inconclusive, PLK1 PBD inh inactive, JMJD2A Tudor inh inactive, HP1b binding inh inactive and ALOX12 inh inactive.
`CC1CCCCN1C(=O)CSc1nnc(-c2ccccc2Cl)o1` (configuration not stated) gave BAZ2B block inactive, G9a block 13µM, JMJD2A Tudor inh inactive, HP1b binding inh inactive and ALOX12 inh inactive.
For CCc1ccc(-c2cn(C3CCCCC3)c(=S)[nH]2)cc1 the results were BAZ2B block 17.8µM, G9a block inconclusive, PLK1 PBD inh inactive, JMJD2A Tudor inh 28.2µM, HP1b binding inh inconclusive and ALOX12 inh 20µM.
Screening CCOc1ccc(S(=O)(=O)NCCC(=O)OC(C)C(=O)N2CCc3ccccc32)cc1 (configuration not stated) returned BAZ2B block inactive, G9a block inactive[12.7 µM], PLK1 PBD inh inactive, JMJD2A Tudor inh inactive, HP1b binding inh inactive and ALOX12 inh inactive.
`O=C(Cc1cccc2ccccc12)Nc1nc(-c2cccc([N+](=O)[O-])c2)cs1` gave BAZ2B block inactive, G9a block inactive, PLK1 PBD inh inactive, JMJD2A Tudor inh inactive, HP1b binding inh inactive and ALOX12 inh inactive.
`CCOc1c(Cl)cc(CNc2nnnn2C)cc1OC` gave BAZ2B block inactive, G9a block inactive, PLK1 PBD inh inactive, JMJD2A Tudor inh inactive, HP1b binding inh inactive and ALOX12 inh inconclusive.
For Cc1ccccc1Nc1nc(N)nc(COC(=O)/C=C/c2ccco2)n1 the results were BAZ2B block inconclusive, G9a block 50.1µM, PLK1 PBD inh inactive, JMJD2A Tudor inh inactive, HP1b binding inh inactive and ALOX12 inh inactive.
COc1ccc(C2Nc3ccccc3C(=O)N2NC(C)=O)cc1OC (configuration not stated) was read as BAZ2B block inactive, G9a block inactive, PLK1 PBD inh inactive, JMJD2A Tudor inh inactive, HP1b binding inh inactive and ALOX12 inh inactive.
Screening COc1ccc2[nH]c(=O)c(C(=O)O)cc2c1 returned BAZ2B block inactive, G9a block inactive, PLK1 PBD inh inactive, JMJD2A Tudor inh inactive, HP1b binding inh inactive and ALOX12 inh inactive.
`COc1ccc(NC(=O)O/N=C/c2ccccc2)cc1` gave BAZ2B block inactive, G9a block inactive, PLK1 PBD inh inactive, JMJD2A Tudor inh inactive, HP1b binding inh inactive and ALOX12 inh inactive.
O=C(COc1ccccc1)Nc1cccc(-c2nc3ccccc3[nH]2)c1 was read as BAZ2B block inactive, G9a block inactive, PLK1 PBD inh inactive, JMJD2A Tudor inh inactive, HP1b binding inh inactive and ALOX12 inh inactive.
Screening OC(C#CCN1CCCC1)c1ccccc1 (configuration not stated) returned BAZ2B block inactive, G9a block 45µM, PLK1 PBD inh inactive, JMJD2A Tudor inh inactive, HP1b binding inh inactive and ALOX12 inh inactive.
For CCCNc1cc(=S)nc(N)[nH]1 the results were BAZ2B block inactive, G9a block 0.63µM, PLK1 PBD inh 19µM, JMJD2A Tudor inh 22µM, HP1b binding inh inconclusive and ALOX12 inh inconclusive.
Screening COc1ccc(N=C(C)C2=C(O)CSC2=O)cc1 returned BAZ2B block inactive, G9a block 40µM, PLK1 PBD inh inactive, JMJD2A Tudor inh inactive, HP1b binding inh inactive and ALOX12 inh inactive.
For COc1cccc(CN2C(=O)OC3(CCN(Cc4ccc5c(c4)CCO5)CC3)C2(C)c2cccnc2)c1 (configuration not stated) the results were ALOX12 inh inactive.
`N/C(=N\OC(=O)C1CCCCC1)c1cccc([N+](=O)[O-])c1` gave BAZ2B block inactive, G9a block inactive[2.33 µM], PLK1 PBD inh inactive, JMJD2A Tudor inh inactive and HP1b binding inh inactive.
For CCc1nc(NCc2ccco2)c2oc3ccccc3c2n1 the results were BAZ2B block 79µM, G9a block inconclusive, PLK1 PBD inh inactive, JMJD2A Tudor inh inactive, HP1b binding inh inactive and ALOX12 inh inactive.
Screening COc1ccc(CCCC(=O)NC2CCCCC2C)c(C)c1 (configuration not stated) returned BAZ2B block inconclusive, G9a block inactive, PLK1 PBD inh inactive, JMJD2A Tudor inh inactive, HP1b binding inh inactive and ALOX12 inh 8.9µM.
